This note sets out measurements from PubChem BioAssay (NCI).

Assay in all cases: NCI-60 one-dose screen, 48 h (100 = growth as untreated, 0 = no growth, -100 = all killed)
Common to all, as to details: 10 µM unless noted

In experiment [1] the test system is DU-145 prostate.
For experiment [2], the system named is K-562 leukemia.
In experiment [3] the test system is MALME-3M melanoma.
Experiment [4] relates to MDA-MB-231 breast.
Experiment [5] deals with RXF 393 renal.
Experiment [6] deals with SF-268 CNS.
The test system of experiment [7] is SF-295 CNS.
Experiment [8] deals with SF-539 CNS.
Experiment [9] relates to UACC-257 melanoma.
Experiment [10] has as its system M14 melanoma.
Experiment [11] has as its system HCT-15 colon.
Experiment [12] relates to HT29 colon.
Experiment [13] relates to SNB-75 CNS.
In experiment [14] the test system is SNB-19 CNS.
Experiment [15] relates to U251 CNS.
Experiment [16] deals with PC-3 prostate.
The subject of experiment [17] is SK-MEL-5 melanoma.
The subject of experiment [18] is UACC-62 melanoma.
The subject of experiment [19] is LOX IMVI melanoma.
The subject of experiment [20] is SK-MEL-28 melanoma.

Structures are written as SMILES. The panel holds about 83,000 compounds, 20% with a hit somewhere; the sample as a whole holds those more often.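 Testing used 96-well plates and a 48-hour single-concentration exposure. Example: -40 means 40% of the starting cells died.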 A number with no mark means an inactive call. Active and inactive are the calls of the source. Rule for the calls: active = growth percent below 10; inactive = the rest.

`CCCC(NC(=O)OCc1ccccc1)C(=O)O` (stereo not given): the growth in [1] is 107%; in experiment [2], 107%; in experiment [3], 88.8%; in experiment [4], 75.9%; in experiment [5], 90.5%; in [6], 104%. Further, the growth in experiment [7] was 92.3%; in experiment [8], 95.9%; in experiment [9], 36.1%; in experiment [10] it was 93.1%; in [11], 103%; in [12] it was 104%. The growth was 84% in experiment [13]; 99.4% in [14]; 104% in experiment [15]; 93.8% in experiment [16]; 90.1% in [17]; 89.6% in experiment [18]. Moreover, the results for the growth in experiment [19] and in [20] were 99.5% and 92.8%, respectively.

Turning to `O=[N+]([O-])c1cc([N+](=O)[O-])c(C(F)(F)F)cc1NN=C(c1ccc(O)cc1)c1ccc(O)cc1`, the growth in experiment [1] is 114%; in experiment [2], 103%; in experiment [3], 117%; in experiment [4], 83.2%; in experiment [5], -57.8% (active); in [6], 88%. The growth is 110% in experiment [7]; -64.7% (active) in [8]; -61% (active) in experiment [9]; -47.8% (active) in [10]; 13.7% in [11]; 91.6% in experiment [12]. Moreover, the growth in [13] was 92.7%; in experiment [14], -4.43% (active); in experiment [15], 26.2%; in experiment [16], 51.1%; in experiment [17], -96.7% (active); in experiment [18], 60.6%. In addition, the growth in experiment [19] was 14%; in experiment [20], 94.8%.

For `Cc1cc(SC#N)ncn1`, the growth in [1] is 112%; in [2] it was 95.1%; in experiment [3], 100%; in experiment [4] it was 93.3%; in experiment [5] it was 105%; in experiment [6], 111%. Besides, the growth in [7] was 128%; in experiment [8], 103%; in experiment [9], 103%; in [10], 108%; in experiment [11], 102%; in experiment [12], 108%. Besides, the growth in [13] was 86.7%; in [14] it was 103%; in experiment [15], 103%; in experiment [16], 107%; in experiment [17] it was 100%; in experiment [18], 93.5%. Moreover, the growth in experiment [19] is 93.7%; in [20] it was 114%.

In the case of `Cn1cc(-c2noc(C(=O)c3cn(C)c4ncccc34)n2)c2ccccc21`, the growth was 87.4% in experiment [1]; 76.1% in experiment [2]; 72.5% in [3]; 70.3% in experiment [4]; 88.5% in experiment [5]; 99.3% in experiment [6]. The growth in experiment [7] was 101%; in [8], 90.2%; in [9], 103%; in experiment [10] it was 98.7%; in [11], 65.2%; in experiment [12], 102%. Moreover, the growth in experiment [13] was 60.4%; in experiment [14] it was 93.1%; in experiment [15] it was 89.2%; in experiment [16], 87%; in [17], 87.9%; in [18], 91.8%. Besides, the growth in [19] is 94.8%; in experiment [20] it was 100%.

Take `Nc1cccc2c1C(=O)c1cccc(NC(=O)c3ccccc3)c1C2=O`: the growth is 6.99% (active) in experiment [1]; 13.3% in experiment [2]; -17% (active) in experiment [3]; 38.4% in experiment [4]; -10.7% (active) in experiment [5]; 51.5% in experiment [6]. Further, the growth was -30.3% (active) in experiment [7]; -2.57% (active) in experiment [8]; 56.2% in experiment [9]; 14.2% in experiment [10]; 28.6% in experiment [11]; 2.96% (active) in experiment [12]. Also, the growth in experiment [13] was 6% (active); in experiment [14], 45.3%; in [15], 22.9%; in experiment [16] it was 32.5%; in experiment [17], 12.3%; in [18], 48.4%. In addition, the growth in experiment [19] was 8.96% (active); in experiment [20] it was 44.6%.

For `CC(C)CCSC1=CC(=O)c2ccccc2C1=O`, the growth in [1] was 77%; in [2], 19.3%; in experiment [3] it was -23.5% (active); in experiment [4], 0.131% (active); in experiment [5] it was 43.8%; in [6], 74.6%. Also, the growth was 103% in experiment [7]; 94.4% in experiment [8]; 58.6% in experiment [9]; 68.3% in experiment [10]; 72% in [11]; 97% in experiment [12]. The growth in experiment [13] was 7.99% (active); in experiment [14], 92.3%; in experiment [15] it was 86.3%; in [16], 37.8%; in [17] it was 67.8%; in [18], 74%. For the same compound, the growth in experiment [19] is 38%; in experiment [20] it was 27.2%.

`O=C(Nc1ccc(Oc2ccc(F)cc2)c(Cl)c1)c1cnccn1`: the growth in experiment [1] is 79.5%; in [2] it was 21.1%; in experiment [3], 70.1%; in experiment [4], 58.7%; in experiment [5], 72.3%; in [6], 72.2%. The growth was 72.9% in experiment [7]; 67.1% in experiment [8]; 79.8% in experiment [9]; 92.4% in [10]; 47.7% in experiment [11]; 23.7% in experiment [12]. For the same compound, the growth in experiment [13] was 47.7%; in experiment [14] it was 63.7%; in experiment [15], 38.2%; in experiment [16] it was 76%; in experiment [17], 49.5%; in [18], 50.3%. Also, the growth in experiment [19] was 51.5%; in [20], 76.9%.
